The list is not random: actives were taken first. Their share in the collection is about 11%.
3T3 cytotox: NIH 3T3 cell cytotoxicity | NIH 3T3 viability, CellTiter-Glo ATP luminescence, 48-72 h | Potency, µM (doses to about 96.7 µM), inactives show at the top dose activity change, negative = cytotoxicity, actives largely listed as inhibitors | 4.3% of 94,000 active; also: % is scaled to controls: 0 for no effect and ±100 for the full control effect; nearly all actives have a fitted effect of over 55% in size
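Luminescent ATP readout (CellTiter-Glo, 10 min RT) after 48 or 72 hr compound exposure of NIH 3T3 cells seeded at 400 cells/well in 1536-well format; quantitative HTS.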
FLuc inh-1: Photinus pyralis luciferase inhibition; P08659; purified P. pyralis luciferase, luminescence, biochemical; Potency, µM (highest dose often 115 µM), usual class: inhibitors; 2.5% of 76,000 active; AID 1347043; also: % is scaled to controls: 0 for no effect and ±100 for the full control effect; nearly all actives have a fitted effect of over 65% in size
Target sequence (P08659 whole entry, looked up): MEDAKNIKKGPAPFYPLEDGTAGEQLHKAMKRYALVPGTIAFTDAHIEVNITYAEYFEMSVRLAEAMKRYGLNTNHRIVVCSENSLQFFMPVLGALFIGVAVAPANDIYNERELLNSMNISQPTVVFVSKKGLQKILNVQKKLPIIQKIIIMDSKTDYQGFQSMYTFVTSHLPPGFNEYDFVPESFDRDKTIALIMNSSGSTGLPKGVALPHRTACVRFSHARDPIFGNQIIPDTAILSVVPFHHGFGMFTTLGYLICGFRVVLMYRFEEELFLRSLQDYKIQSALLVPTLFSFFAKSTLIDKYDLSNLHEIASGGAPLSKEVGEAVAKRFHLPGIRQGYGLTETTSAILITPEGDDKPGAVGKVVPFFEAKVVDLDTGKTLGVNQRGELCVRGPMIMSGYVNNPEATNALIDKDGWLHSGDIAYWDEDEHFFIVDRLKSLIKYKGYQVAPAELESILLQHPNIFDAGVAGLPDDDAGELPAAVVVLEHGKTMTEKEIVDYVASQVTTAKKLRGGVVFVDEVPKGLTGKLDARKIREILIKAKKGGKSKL
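Inhibitors were tested against purified firefly luciferase in a biochemical, low-substrate format (both substrates at 10uM) and luminescence measured with a CCD imager.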
HEK cytotox: kills HEK 293 cells | Potency, µM (titrated, usually from 115 µM), inactives show at the highest dose activity change, negative = cytotoxicity, usual class: inhibitors | HEK 293 viability, ATP luminescence (CellTiter-Glo), 48-72 h | 6.6% of 94,000 active; also: % is scaled to controls: 0 for no effect and ±100 for the full control effect; nearly all actives have a fitted effect of over 60% in size
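qHTS cytotoxicity; HEK 293, 250 cells/well; compound pinned; 48 or 72 hr, 37 degree Celsius, 5% CO2, 95% humidity; CellTiter-Glo, 10 min RT; luminescence (ATP).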
NPR1 antag: blocks ANP-stimulated signaling of human Npr1 receptor; AID 1347048; Potency, µM (series often up to 46.3 µM), without a hit: at the highest dose activity change, negative = inhibition, usual class: inhibitors; 1.6% of 76,000 active; HEK293 hNpr1 GloSensor cGMP, ANP-stimulated luminescence; calls by dose curve; also: % is scaled to controls: 0 for no effect and ±100 for the full control effect; nearly all actives have a fitted effect of over 60% in size
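Compound pre-incubated 30 min at room temperature on GloSensor-loaded HEK293 cells stably carrying hNpr1 and the pGS-40F cGMP biosensor. Stimulation uses hNppA at 0.1 nM final; luminescence is taken at baseline and 20 min post-agonist.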
FLuc SDR no ATP: stabilizes firefly luciferase without ATP. shares compounds with FLuc inh-1. Purified FLuc-C-HiBiT, Nano-Glo HiBiT luminescence, no ATP. Potency, µM (doses to about 32.7 µM), inactives show at the highest dose activation (signal gain), most hits filed as activators. 7.8% of 1,300 active; also: nearly all actives have a fitted effect of over 55% in size
FLuc SDR ATP: stabilizes firefly luciferase with ATP present. shares compounds with FLuc inh-1. purified FLuc-C-HiBiT + ATP, HiBiT complementation luminescence. Potency, µM (series often up to 32.7 µM), without a hit: top-dose activation (gain of signal), hits mostly activators. 8.7% of 1,300 active. AID 1963319;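 also: signal reports ligand binding via conformational change of the enzyme rather than luciferase catalysis; % of control where 0% means no effect; nearly all actives have a fitted effect of over 55% in size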
FLuc inh-2: blocks firefly luciferase enzymatic activity; shares compounds with FLuc inh-1; purified FLuc-C-HiBiT enzyme, luciferin luminescence; Potency, µM (titrated, usually from 32.7 µM), without a hit: at the top dose activity change, negative = inhibition, actives largely listed as inhibitors; 42% of 1,300 active; also: % is scaled to controls: 0 for no effect and ±100 for the full control effect; nearly all actives have a fitted effect of over 70% in size
* marks the source's active call; other numbers are inactive results; i = inactive; ? = inconclusive; . = not tested or not shown; [ ] = dose if it differs, or a comment. Unless noted, calls follow the shape of the dose curve; as a rule, active = well fitted curve in the direction sought with a large enough effect; inconclusive = small, poorly fitted or top-dose-only effect, or another doubt; inactive = no such curve, though single readings can be large; an effect the other way counts as inactive or inconclusive. Potency is read from the fitted curve at half-maximal effect.

SMILES	3T3 cytotox	FLuc inh-1	HEK cytotox	NPR1 antag	FLuc SDR no ATP	FLuc SDR ATP	FLuc inh-2
Cc1ccc(-c2ncc(NC(=O)c3ccccc3F)cn2)cc1	i	0.56µM*	6%	?	26%	?	2µM*
CC(=O)NC1(C)CCN(Cc2ccc(-c3ccc4c(ccn4C)c3)cc2)C1 (stereo not given)	?	4.5µM*	?	?	25%[49.3 µM]	?	7.2µM*
O=C(Nc1cccc(-c2ccc(N3CCOCC3)nn2)c1)Nc1cccc(Cl)c1F	32µM*	1.6µM*	22µM*	?	29%	18%	5.6µM*
CC(C)Oc1cccc(-c2cccc(COc3ccc4c(cnn4CC[S+](C)(=O)[O-])c3)c2)c1	?	6.3µM*	28µM*	?	13%	12%	?
O=C(C1CCC1)N1c2ccccc2CC1c1noc(C2CCOCC2)n1 (stereo not given)	-15%	1.8µM*	?	?	21%	19%	?
O=C(O)c1cccc(-c2ccc(OC(F)(F)F)cc2)c1	-1%[138 µM]	.	-24%[172 µM]	.	.	.	.
COc1ccc(OCC(=O)Nc2cccc(-c3nc4ccccc4s3)c2C)cc1	.	.	.	.	27%	16%	7.9µM*
C[C@H](C(=O)NCCN1CCOCC1)C1CC[C@@]2(C)Cc3sc(-c4ccccc4)nc3[C@@H](C)[C@@H]2[C@H]1O (stereo not given in full)	?	11µM*	?	?	2.2µM*	?	0.99µM*
COc1ccc(-c2ncc3c(n2)OCCN(Cc2ccccc2)C3=O)cc1	?	2.5µM*	?	28µM*	19%[49.3 µM]	15%[49.3 µM]	?
COc1ccc2cc(C3CN(C(=O)c4cccc(CO)c4)CCO3)ccc2c1 (stereo not given)	?	0.56µM*	28µM*	10µM*	?	?	2.5µM*
CCc1ccc(CNC(=O)C2CCCN(c3nn4cc(-c5ccc(F)cc5)nc4s3)C2)cc1 (stereo not given)	.	.	.	.	12%	15%	-20%
Cc1ccc(-c2nc(C)c(CCNC(=O)c3cccs3)s2)cc1	.	.	.	.	12%	9%	?
CC1(Cc2ccc3c(c2)OCO3)CCCN(C(=O)c2ccc3ncsc3c2)C1 (stereo not given)	-19%	7.9µM*	45µM*	-23%	?	18%	?
COc1ccc(NC(=O)O[C@@H]2C=C[C@H](c3c(C)nn(-c4ccccc4C)c3C)C2)cc1	?	i	?	-4%[70.6 µM]	.	.	.
O=C1CCNc2ccccc2CN1C1CCCC1	?	.	-11%	.	.	.	.
CCOc1cccc2cc(-c3nc(-c4ccccc4C)no3)c(=O)oc12	.	.	.	.	?	?	?
Cc1ccccc1CCNC(=O)c1ccc2c(c1)nc1n2CCOC1	.	.	.	.	12µM*	?	5µM*
O=C(O)c1ccc(-c2noc(-c3ccccc3Cl)n2)cc1	.	.	.	.	30%	1.6µM*	1.1µM*
Cc1cnc(NC(=O)c2ccc3c(c2)OCC(=O)N(C)C3)s1	.	.	.	.	?	?	14µM*
Fc1ccc(-n2ncc3c(N4CCC(Cc5ccccc5)CC4)ncnc32)cc1	.	.	.	.	15%	8%	1%
CC(=O)N1CCn2c(nnc2C2CCCN2Cc2cn[nH]c2-c2cccs2)C1 (stereo not given)	-6%	.	i	.	.	.	.
CC(C)NC(=O)N[C@H]1CCN2C(=O)c3cc(-c4ccccc4F)ccc3NC(=O)[C@@H]2C1	-26%[174 µM]	i	?	1%[70.6 µM]	.	.	.
COc1cc(-c2cc3c(nc2-c2ccccc2)nc(C(=O)NCCN(C)C)n3C)ccn1	?	i	?	-6%[70.6 µM]	.	.	.
O=C(O)c1ccc(-c2noc(-c3ccc(Cl)cc3)n2)cc1	.	.	.	.	?	1.4µM*	0.79µM*
CC(C)C1CN(C(=O)CNC(=O)N(C)C)CCCN1Cc1ccc(F)cc1 (stereo not given)	i	i	?	4%	.	.	.
SMILES	3T3 cytotox	FLuc inh-1	HEK cytotox	NPR1 antag	FLuc SDR no ATP	FLuc SDR ATP	FLuc inh-2
O=C(c1cccc(F)c1)N1CCC(n2cc(-c3nc(-c4ccccc4)no3)nn2)C1 (stereo not given)	?	i	?	-5%	.	.	.
COc1ccc(-c2noc(Nc3ccc(C)c(C)c3)n2)cc1	?	8.9µM*	40µM*	-19%	20%	12%	?
COc1cccc(CNC(=O)N2c3ccccc3CC2c2noc(C3CCOCC3)n2)c1 (stereo not given)	-30%	5µM*	-23%	-4%	14%	14%	?
O=C(Nc1cccc(-c2ccc(N3CCOCC3)nn2)c1)Nc1ccc2c(c1)CCC2	-11%	0.89µM*	?	?	26%	?	2.8µM*
CCOC(=O)[C@@H]1CN(C(=O)c2ccc(F)cc2)[C@H]2c3ccccc3O[C@@H]12	?	.	-24%	.	.	.	.
CCN1CCC2(Cc3ccccc3CN(C(=O)c3c(C)noc3C)C2)C1 (stereo not given)	0%	.	4%	.	.	.	.
CCN1CCN(CCNC(=O)c2cccc3c2CCN3C(=O)Nc2ccc(C)cc2)CC1	?	2µM*	?	?	?	1.6µM*	1.1µM*
CCCCCSc1nnc(-c2ccc(Br)cc2)o1	.	.	.	.	11%	9%	-6%
O=C1NCc2ccccc2CC12CCN(Cc1cnc3ccccc3c1)CC2	-18%	.	?	.	.	.	.
CC1=Nc2cc(C(=O)NC(C)c3ccc4c(c3)OCCO4)ccc2Sc2ccc(Cl)cc21 (stereo not given)	-12%	i	?	-23%	.	.	.
COc1ccccc1-c1[nH]nc2ncc(C(=O)Nc3cc(C)nn3C)nc12	?	i	-36%[172 µM]	-1%[70.6 µM]	.	.	.
Cc1cccc(-c2nc3cc(C(=O)NCc4ccc(Cl)cc4)ccc3o2)n1	-19%	.	?	.	.	.	.
O=C1CCN(C(=O)[C@@H]2CCCN2Cc2cccc(F)c2)CCCCCCN1	-9%	i	1%	3%	.	.	.
O=C(NC[C@H]1OC[C@@H](N(Cc2cccs2)Cc2cccs2)[C@@H]1O)c1ccccc1	?	i	?	-4%[70.6 µM]	.	.	.
